HEK293 cAMP cs = qHTS Assay for Agonists of the Thyroid Stimulating Hormone Receptor: Activators of Intracellular cAMP Concentrations in Parental HEK 293. Potency, µM (highest dose often 57.1 µM), inactives show top-dose activation, usual class: activators. 73,000 tested, 2.5% active. parental HEK293 CNG cAMP sensor, membrane potential fluorescence; further: % of control where 0% means no effect; nearly all actives have a fitted effect of over 55% in size
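Parental HEK 293 cells stably expressing a modified CNG channel (no TSHR) report cAMP rise as membrane depolarization. Membrane potential dye with 100 uM RO 20-1724 was loaded for 60 min at room temperature, then compound added for 30 min; fluorescence read at 590 nm.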
Luciferase inh = qHTS Assay for Inhibitors of Firefly Luciferase; purified firefly luciferase, luminescence, 8 min; 72,000 tested, 2.2% active; AID 411, 2009; Luciferin 4-monooxygenase (Photinus pyralis), P08659; Potency, µM (titrated, usually from 57.1 µM), for the others: top-dose activity change, negative = inhibition, usual class: inhibitors; further: on the % scale 0 is the no-effect control and ±100 the full control effect; nearly all actives have a fitted effect of over 40% in size
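Luminescence read-out after 8 min at room temperature; enzyme reaction used luciferin plus 10 uM ATP (linear range) in imidazole buffer pH 7.2 with KCl, MgCl2, Tween 20 and BSA. Each sample was run as a titration.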
TSHR agonist = qHTS Assay for Agonists of the Thyroid Stimulating Hormone Receptor; Thyrotropin receptor (Homo sapiens), P16473; HEK293-CNG-TSHR cells (CNG channel as cAMP sensor), membrane potential dye, cAMP; Potency, µM (titrated, usually from 57.1 µM), inactives show at the highest dose activation, most hits filed as activators; 73,000 tested, 0.48% active; AID 926, 2007; active means well fitted activation curve with a large enough effect in the main read-out, with a control signal flat, not every such curve was filed as active; inconclusive means small, poorly fitted or top-dose-only effect, or a change in a side signal; inactive means no such curve, though single readings can be large or run the other way; % of control where 0% means no effect;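 further: the control signal comes from parental cells without the receptor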
Target sequence (P16473 whole entry, looked up): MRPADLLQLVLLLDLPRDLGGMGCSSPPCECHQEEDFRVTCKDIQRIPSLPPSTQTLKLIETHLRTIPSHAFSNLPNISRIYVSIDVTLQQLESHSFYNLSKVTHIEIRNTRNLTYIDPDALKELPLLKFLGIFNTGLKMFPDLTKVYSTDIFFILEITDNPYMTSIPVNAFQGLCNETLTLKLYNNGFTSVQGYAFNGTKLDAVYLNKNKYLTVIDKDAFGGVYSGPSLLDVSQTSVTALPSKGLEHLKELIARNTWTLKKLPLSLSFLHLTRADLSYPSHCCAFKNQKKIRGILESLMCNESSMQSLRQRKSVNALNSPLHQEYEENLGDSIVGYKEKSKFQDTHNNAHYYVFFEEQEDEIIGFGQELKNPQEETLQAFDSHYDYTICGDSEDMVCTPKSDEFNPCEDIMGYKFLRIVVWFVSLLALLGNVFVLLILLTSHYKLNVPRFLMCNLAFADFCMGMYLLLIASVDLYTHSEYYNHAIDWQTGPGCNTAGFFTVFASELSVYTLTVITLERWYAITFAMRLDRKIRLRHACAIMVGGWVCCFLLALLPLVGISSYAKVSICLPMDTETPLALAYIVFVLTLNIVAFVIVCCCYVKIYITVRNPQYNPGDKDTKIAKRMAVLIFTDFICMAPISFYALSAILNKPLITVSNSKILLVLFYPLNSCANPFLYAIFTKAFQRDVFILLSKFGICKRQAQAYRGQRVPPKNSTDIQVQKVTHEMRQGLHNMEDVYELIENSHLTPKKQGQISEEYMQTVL
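HEK 293 cells stably expressing TSHR and a modified CNG channel, with CNG-only parental cells as counterscreen, were preloaded 60 min at room temperature with membrane potential dye containing 100 uM RO 20-1724. Compound exposure was 30 min, and depolarization was read as fluorescence at 590 nm.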
Tau fil binding = qHTS Assay for Tau Filament Binding. Microtubule-associated protein tau (Homo sapiens), P10636. recombinant tau filaments, thioflavin S fluorescence, 15 h; filaments grown with octadecylsulfate alongside compound. Potency, µM (series often up to 57.1 µM), inactives show at the top dose activity change, negative = inhibition. 71,000 tested, 2% active;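 further: on the % scale 0 is the no-effect control and ±100 the full control effect; actives lower thioflavin S fluorescence by blocking filaments or displacing dye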
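His-tagged recombinant human tau (exons 2, 3 and 10 included), 1 uM, was induced to fibrillize by 30 uM sodium octadecylsulfate with compound present. After 15 h at 37 C, thioflavine S fluorescence (ex 450, em 510 nm) was read.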
PK Bst = Pyruvate Kinase; 51,000 tested, 1.2% active; Potency, µM; AID 361, 2006; purified pyruvate kinase, luminescence ATP production; ribose 5-phosphate activator present at AC10; in the data active means potency below about 11 µM; inconclusive means mostly about 12 µM to 25 µM;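 the screen sought inhibitors and activators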;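 further: scaled between full activation by ribose 5 phosphate and full inhibition by luteolin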
ERK AVP block = qHTS Assay for Inhibitors of the ERK Signaling Pathway using a Homogeneous Screening Assay; HEK293-V1b, vasopressin-stimulated pERK AlphaScreen; Potency, µM (series often up to 57.5 µM), for the others: top-dose activity, negative = inhibition, hits mostly inhibitors; 72,000 tested, 0.99% active; further: on the % scale 0 is the no-effect control and ±100 the full control effect; nearly all actives have a fitted effect of over 55% in size
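HEK293 cells stably expressing V1b receptor, preincubated 30 min at 37 °C with compound, then stimulated 5 min with 25 nM vasopressin. Phospho-ERK by AlphaScreen SureFire after 5 h RT; normalized to DMSO and vasopressin; AC50 by Hill fit.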
* = called active by the depositor; [ ] = another dose, or the depositor's remark. Rows were chosen to be rich in hits. Some 7.2% of all compounds tested hit in one or more screens of this group. Unless noted, the call rests on the fitted dose curve; in most records, active means well fitted curve in the direction sought with a large enough effect; inconclusive means small, poorly fitted or top-dose-only effect, or another doubt; inactive means no such curve, though single readings can be large; an effect the other way counts as inactive or inconclusive. Potency means the concentration at half of the fitted maximal effect.

Screening CCCn1c(C)nc2c(NCCOC)nc(C)nc21 returned HEK293 cAMP cs 4%, TSHR agonist 1%, Tau fil binding -2% and ERK AVP block -5%.
Screening CCOc1ccc2nc(N3CCCC(C(=O)NCCCN4CCOCC4)C3)sc2c1 (stereo not given) returned HEK293 cAMP cs inconclusive, Luciferase inh 25µM*, TSHR agonist inconclusive, Tau fil binding -18% and ERK AVP block 27%.
`Cc1cccc(NC(=O)CSc2nnc(-c3ccccc3)n2N)c1` gave HEK293 cAMP cs -12%, Luciferase inh 4%, TSHR agonist 7%, Tau fil binding 11%, PK Bst >57 and ERK AVP block 11%.
Screening O=C(Nc1ccccc1)N1CC[C@@]2(CCCN(C(=O)c3cc(C(F)(F)F)cc(C(F)(F)F)c3)C2)C1 returned HEK293 cAMP cs 25%, Luciferase inh 0%[11.4 µM], TSHR agonist 5%, Tau fil binding -10% and ERK AVP block -10%.
Screening N#CCCn1c(=O)c(-c2cccs2)nc2cnc(Oc3ccccc3)nc21 returned HEK293 cAMP cs 11%, Luciferase inh 1%[11.4 µM], TSHR agonist -8%, Tau fil binding 467% and ERK AVP block -14%.
`CSc1nc(N)nc(SCC(=O)c2ccccc2)c1C#N` gave HEK293 cAMP cs -1%, Luciferase inh 2%, TSHR agonist -3%, Tau fil binding 21%, PK Bst >57 and ERK AVP block -26%.
c1ccc2c(c1)NC1(CCCC1)n1c-2nc2ccccc21 was read as HEK293 cAMP cs 11%, Luciferase inh 25µM*, TSHR agonist 24%, Tau fil binding 1%, PK Bst inactive and ERK AVP block 7%.
`COc1ccc(Oc2nc(C)nc3c2oc2ccccc23)cc1` gave HEK293 cAMP cs 25µM*, Luciferase inh 5%, TSHR agonist inconclusive, Tau fil binding 35% and ERK AVP block -28%.
COc1ccc(C(=O)Nc2nccs2)cc1OC was read as HEK293 cAMP cs 4%, Luciferase inh -7%, TSHR agonist -5%, Tau fil binding 10% and ERK AVP block inconclusive.
`Cc1cccn2cc(-c3ccccc3)nc12` gave HEK293 cAMP cs inconclusive, Luciferase inh 10µM*, TSHR agonist inconclusive, Tau fil binding 20%, PK Bst inconclusive and ERK AVP block -4%.
Screening COc1ccc(-n2c(=O)c(-c3ccc(F)cc3)nc3cnc(N4CCOCC4)nc32)cc1 returned HEK293 cAMP cs 28%, Luciferase inh 2%[11.4 µM], TSHR agonist 0%, Tau fil binding -16% and ERK AVP block 8%.
Screening O=C(COC(=O)c1ccccn1)Nc1ccccc1Cl returned HEK293 cAMP cs 4%, Luciferase inh -3%, TSHR agonist -5%, Tau fil binding -9%, PK Bst >57 and ERK AVP block -9%.
O=C(NC1=NCCS1)c1ccc(OCC2CCCO2)cc1 (stereo not given) was read as HEK293 cAMP cs -3%, Luciferase inh 25µM*, TSHR agonist 12%, Tau fil binding 0% and ERK AVP block 12%.
`CNc1nc(-c2ccc(N(C)C)cc2)nc2ccccc12` gave HEK293 cAMP cs -72%, Luciferase inh -20%[2.29 µM], TSHR agonist inconclusive, Tau fil binding inactive and ERK AVP block -2%.
`O=C(/C=C\Nc1ccccn1)c1ccc(Cl)cc1` gave HEK293 cAMP cs 8%, Luciferase inh 1.3µM*, TSHR agonist 16%, Tau fil binding 5% and ERK AVP block 18%.
COc1cc(NC(=O)C2CCCN2C(=O)C2CCC(C)CC2)cc(OC)c1OC (stereo not given) was read as HEK293 cAMP cs 0%, Luciferase inh -4%, TSHR agonist 6% and Tau fil binding -30%.
CN(C)Cc1ccccc1-c1cncnc1Nc1ccncc1 was read as HEK293 cAMP cs 7%, Luciferase inh 0%[2.29 µM], TSHR agonist 9%, Tau fil binding 1% and ERK AVP block -9%.
O=C(Nc1ccc(CN2CCOCC2)cc1)c1cc2ccccc2o1 was read as HEK293 cAMP cs 14%, Luciferase inh 13µM*, TSHR agonist 10%, Tau fil binding 1%, PK Bst inactive and ERK AVP block 25µM*.
`CCCNC(=O)N1N=C(c2ccc(N)cc2)c2cc3c(cc2[C@H]1C)OCO3` gave HEK293 cAMP cs 20%, Luciferase inh -1%, Tau fil binding -4% and ERK AVP block inconclusive.
Screening CCn1ccc(C(=O)Oc2ccc(C(C)C)cc2)n1 returned HEK293 cAMP cs -5%, Luciferase inh 13µM*, TSHR agonist 0%, Tau fil binding -4%, PK Bst inactive and ERK AVP block 12%.
`O=C(Nc1ccc2oc(-c3ccncc3)nc2c1)c1cccs1` gave HEK293 cAMP cs 0%, Luciferase inh -10%, TSHR agonist 8%, Tau fil binding 174%, PK Bst 3.6* and ERK AVP block inconclusive.
`O=C(N/N=C/c1ccc(O)cc1O)c1cc(-c2ccccc2)n[nH]1` gave HEK293 cAMP cs -1% and TSHR agonist 3%.
`COc1ccc(NC(=O)C2CCC(=O)N2S(=O)(=O)c2ccc(C)cc2)c(OC)c1` (stereo not given) gave HEK293 cAMP cs -2%, Luciferase inh -1%, TSHR agonist 2%, Tau fil binding 0%, PK Bst 11* and ERK AVP block -7%.
For Cc1ccc(O)c(-c2cc3ccccc3[nH]2)c1 the results were HEK293 cAMP cs -15%[11.4 µM], Luciferase inh -26%, TSHR agonist -15%[11.4 µM], Tau fil binding 2.5µM* and ERK AVP block -20%.
COc1ccc(C(=O)N2CCC3(CCCN(Cc4ccc(C#N)cc4)C3)CC2)cc1 was read as HEK293 cAMP cs inconclusive, Luciferase inh 0%[11.4 µM], TSHR agonist inconclusive, Tau fil binding 4% and ERK AVP block 18%.
Screening Cc1ccc2nc(-c3ccc(NC(=O)c4ccc(N)cc4)c(S(=O)(=O)O)c3)sc2c1 returned HEK293 cAMP cs 8%[11.4 µM], Luciferase inh -29%[11.4 µM], TSHR agonist 5%[11.4 µM], Tau fil binding -1%[11.4 µM] and ERK AVP block 26%[11.5 µM].
`CCOC(=O)C(C)Sc1nnc(-c2ccccc2O)n1-c1ccc(C)cc1` (stereo not given) gave HEK293 cAMP cs 20µM*, Luciferase inh 1%, TSHR agonist inconclusive, Tau fil binding -16%, PK Bst >57 and ERK AVP block 34%.

Screens deposited in PubChem BioAssay by National Center for Advancing Translational Sciences (NCATS).
